Rows were chosen to be rich in hits. Some 4.3% of all compounds tested hit in one or more screens of this group.
ADAM17 inh = ADAM17 inhibition, QFRET primary screen. P78536. recombinant ADAM17, EDANS/DABCYL FRET peptide cleavage. inhibition, % at 6.95 µM. hit rate 0.83% among 370,000. AID 720648;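 active = inhibition above the mean of compounds lying between control limits plus 3 SD, set per campaign, cut at about 8.5% in these data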;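 note: 0% = DMSO-only wells as the low control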
ADAM10 inh = ADAM10 inhibition, QFRET primary screen. AID 720582. O14672. hit rate 0.62% among 370,000. inhibition, % at 7 µM. recombinant ADAM10, EDANS/DABCYL FRET peptide cleavage, 3 h;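 active = inhibition above a per-campaign cutoff equal to the mean of compounds falling between control-based bounds plus 3 SD, cut at about 20% in these data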;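 note: 0% = DMSO wells while the 100% control is not disclosed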
GRIN3A LBD mod = NR3A (human) ligand-binding domain modulation; NR3A LBD differential scanning fluorimetry, Tm shift; 0% = protein alone, 100% = glycine-bound protein; Tm shift relative to glycine control, % at 25 µM; hit rate 2.5% among 340,000; AID 1259313;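 active = melting temperature shift of at least 10% of the positive control shift, at one fixed dose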
FAS TE block = inhibitors of human fatty acid synthase thioesterase domain; AID 602261; recombinant FAS-TE, OMFH fluorogenic substrate, fluorescence endpoint; P49327; inhibition, % at 15 µM; hit rate 0.67% among 360,000;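 active = compounds whose normalised, plate-corrected inhibition of enzyme fluorescence in the single-dose primary screen is 50% or more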;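 note: 0% = DMSO with enzyme and 100% = substrate without enzyme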
sPLA2-III inh = Blocks human group III sPLA2 activity | AID 743126 | Q9NZ20 | QFRET BODIPY PC-A2 liposome hydrolysis, fluorescence | hit rate 0.56% among 370,000 | inhibition, % at 12.2 µM;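 active = inhibition above mean plus 3 SD of compounds lying within the high and low control bounds, cut at about 19% in these data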;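 note: 0% = median of test compound wells and 100% = no enzyme DMSO wells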
Starred values were filed as active, the others as inactive; nt = no result given.

SMILES | ADAM17 inh | ADAM10 inh | GRIN3A LBD mod | FAS TE block | sPLA2-III inh
Cc1ccc(Nc2nc(-c3cccnc3)cs2)cc1C | -1 | 11 | -3 | 4 | 0
Cc1[nH]n(C(N)=S)c(=O)c1N=Nc1cc(-c2ccc(Br)cc2)[nH]n1 | -6 | 0 | 24* | 8 | -7
Cc1ccc(C(=O)Nc2ccc(OCc3ccccc3)cc2)s1 | -1 | -7 | 15* | -2 | 0
COC(=O)[C@]12C[C@H](CC(=O)NCCCN3CCCC3=O)C(=O)N(CCC3=CCCCC3)C1=C[C@H](COCc1ccccc1)O[C@@H]2C | 2 | 8 | nt | nt | -8
Cc1ccc2nc(SC(C(=O)Nc3ccc(F)cc3)c3ccccc3)[nH]c2c1 (configuration not stated) | 4 | 10 | 16* | 8 | -29
O=C(O)c1ccc(/C=C2\SC(=S)N(Nc3ccccc3)C2=O)cc1 | 2 | 6 | 1 | -5 | -8
O=C(NCc1ccccc1)C1CCN(c2nc(-c3ccc(Br)cc3)cs2)CC1 | 0 | -7 | nt | nt | -1
CC(C)CNC(=O)C1CSCCS(=O)(=O)N1Cc1ccc(F)cc1 (configuration not stated) | 0 | 3 | nt | nt | 9
CCCCNC(=O)CC1Nc2ccccc2NC1=O (configuration not stated) | -33 | -135 | 20* | -9 | 2
CCN(CC)S(=O)(=O)c1cc([N+](=O)[O-])ccc1NNC(=O)Nc1ccc(Cl)c(Cl)c1 | 2 | 9 | 18* | -28 | -2
CCOC(=O)[C@]12CCCC=C1N(CCCOC)C(=O)[C@@H]2CC(=O)NCc1cccs1 | -2 | -3 | nt | nt | -1
COc1ccc(NC(=S)N(CCC(C)C)C2CCN(C(C)C)CC2)cc1Cl | 0 | 1 | 19* | 18 | 9
Cc1cccc(C(=O)Nc2nc3ncccn3c2-c2ccc(F)cc2)c1 | -30 | -105 | nt | nt | -2
O=C(CSc1ccc(-c2nc3ccccc3[nH]2)cn1)Nc1ccc2c(c1)OCCO2 | nt | nt | 29* | -1 | nt
CN(CCO)c1cccc2c1S(=O)(=O)N(Cc1cn(Cc3cccc(C(F)(F)F)c3)nn1)Cc1ccccc1O2 | 1 | -9 | nt | nt | -15
O=C(Nc1ccc(-c2nc3ccccc3[nH]2)cc1)c1ccc(N2C(=O)CCC2=O)cc1 | 0 | -4 | 24* | -6 | 0
Cc1ccccc1CS(=O)(=O)Cc1ccc(C(=O)Nc2ccccc2C)o1 | -2 | 4 | nt | nt | -4
Cc1ccc2c(c1)C(CS(=O)(=O)NCc1ccccc1)NC2 (configuration not stated) | -5 | -8 | nt | nt | 7
Cc1ccnc(N(C(=O)Nc2ccccc2)C2=NCC(C)(C)S2)c1 | 0 | -6 | 3 | -7 | -3
COc1ccc(NC(=O)Cc2csc(NC(=O)Nc3ccccc3OC)n2)cc1 | 4 | 9 | nt | 8 | -27
COc1ccc(/C=C2/C(=O)C(C)(C(C)C)CCC2C)cc1 (configuration not stated) | -7 | 3 | 10* | 27 | 3
CCc1nnc(NC(=O)CSc2ccc(-c3nc4ccccc4[nH]3)cn2)s1 | -27 | -76 | 19* | 0 | -14
O=C(Nc1ccc(NC(=O)c2cc3ccccc3o2)cc1)c1ccco1 | -4 | -25 | 26* | 4 | -8
CCNC(=S)NNC(=O)CSc1nnc(-c2ccccc2)n1-c1ccc(Cl)cc1 | -2 | 1 | nt | nt | 14
O=C(Nc1ccc(-c2csc(Nc3cccc(C(F)(F)F)c3)n2)cc1)c1ccccc1 | 1 | 0 | 25* | 34 | -5
SMILES | ADAM17 inh | ADAM10 inh | GRIN3A LBD mod | FAS TE block | sPLA2-III inh
Cn1c(SCC(=O)Nc2cc(Cl)cc(Cl)c2)nnc1-c1ccc2nonc2c1 | -1 | 10 | 45* | 11 | 2
CCOC(=O)C1CCCCN1C(=O)[C@@H]1CC=C[C@@H]2CCN(c3ccccc3)C(=O)[C@@H]21 (some centres not stated) | -4 | -4 | nt | nt | -1
COc1cc(/C=N/NC(=O)Cn2nc([N+](=O)[O-])cc2C)cc(Br)c1OCc1ccccc1 | -6 | -6 | 9 | 30 | -3
O=C(Nc1nc(-c2cccs2)cs1)c1cccc(S(=O)(=O)N2CCCCC2)c1 | 16* | 38* | 10* | 20 | -13
O=C(NCCC1=CCCCC1)C(=O)NCC(c1ccco1)N1CCN(c2ccc(F)cc2)CC1 (configuration not stated) | -2 | 7 | 10* | 2 | 0
COc1cc(/C=C2\SC(=S)N(Nc3ccccc3)C2=O)ccc1O | 4 | 15 | 11* | -6 | -17
O=C(Cc1ccc([N+](=O)[O-])cc1)N/N=C/c1cccnc1 | -2 | -3 | 1 | 2 | 5
COc1ccc(C)cc1NC(=O)CSc1nnc(-c2n[nH]c3c2CCC3)n1N | -3 | -5 | nt | nt | 4
CCOc1ccc(-c2nnc3ccc(SCC(=O)Nc4nc5ccc(C)cc5s4)nn23)cc1 | -2 | -2 | 22* | 15 | -24
CN(Cc1c(C(=O)N/N=C/c2cccs2)nnn1-c1nonc1N)c1ccccc1 | 5 | 16 | 16* | 12 | 1
C[C@@H]1CN([C@@H](C)CO)C(=O)c2cc(NC(=O)Nc3cccc4ccccc34)ccc2O[C@@H](C)CCCCO[C@H]1CN(C)C(=O)c1ccccc1 | -17 | -66 | nt | 11 | -10
Cc1ccc([C@H]2C[C@]34CN(Cc5ccccc5)S(=O)(=O)[C@H]3C[C@H]2O4)cc1 | -4 | -5 | nt | nt | 9
CC1CCCN(c2cccc3c2S(=O)(=O)N(Cc2cccc(Cl)c2)[C@@H](C)[C@H](c2ccccc2)O3)C1 (some centres not stated) | -4 | -7 | nt | nt | 0
COC(=O)c1c(NC(=O)c2ccc([N+](=O)[O-])o2)sc2c1CCN(C(C)C)C2 | 1 | -18 | 0 | 8 | 0
CCCC(=O)Nc1nc2ccc(NC(=O)c3ccc(Br)o3)cc2s1 | 7 | 4 | 18* | 7 | -17
O=C(Nc1ccc2oc(-c3ccccc3)nc2c1)c1cccs1 | -38 | -126 | 11* | 2 | -23
O=S(=O)(CC1NCCc2ccccc21)NCc1ccc(F)cc1 (configuration not stated) | -3 | -4 | nt | nt | 13
COc1cc(/C=N/NC(=O)c2nnn(-c3nonc3N)c2C(C)C)ccc1OCc1ccc(F)cc1 | 3 | 2 | 31* | 28 | -22
Cc1ccc(C)c(CN2C(=O)c3ccccc3S(=O)(=O)c3ccc(C(=O)N4CCN(C)CC4)cc32)c1 | -2 | 5 | -1 | 2 | -5
COC(=O)C1=C(C)N(Cc2ccc(Br)cc2)C(=S)NC1c1ccc(OC)cc1 (configuration not stated) | 1 | 8 | nt | nt | 2
Cc1ccc(C)c(SCC(=O)NC2CCS(=O)(=O)C2)c1 (configuration not stated) | -1 | 2 | 1 | -2 | 9
Clc1nc(Oc2ccccc2)nc(-c2cn(-c3ccccc3)c3ccccc23)n1 | -26 | -52 | 3 | 4 | 1
